Experimental findings from PubChem BioAssay AID2813 (NMMLSC, 2010) are described below.

Each structure is given as a SMILES string. Values joined by “and” are separate entries in the source; they are usually repeats but may differ in a detail not shown here. Equal values may be shown once. The whole screen tested about 1,300 compounds, of which about 20 (2%) were called active. These entries were drawn from the full list. A number with no mark means an inactive call. Rule as the data show it: active = inhibition above about 40%; inactive = the rest.

The target of this assay is Integrin alpha-4 (Homo sapiens) (UniProt P13612). The assay can be described thus: VLA-4 modulation in picked hits – cell-based, cherry-picked plates, U937, HUTS-21 LIBS antibody, confirmation (AID 2813).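 Also: 0% = ligand without compound and 100% = no ligand background.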 The conditions noted are these: U937 cells, HUTS-21 LIBS mAb binding, flow cytometry; at 6.7 µM; hits give high values; LDV ligand present at threefold Kd. (In general: A flow cytometer gives signals particle by particle.)
Sequence of Integrin alpha-4 (Homo sapiens) (P13612 whole entry, looked up): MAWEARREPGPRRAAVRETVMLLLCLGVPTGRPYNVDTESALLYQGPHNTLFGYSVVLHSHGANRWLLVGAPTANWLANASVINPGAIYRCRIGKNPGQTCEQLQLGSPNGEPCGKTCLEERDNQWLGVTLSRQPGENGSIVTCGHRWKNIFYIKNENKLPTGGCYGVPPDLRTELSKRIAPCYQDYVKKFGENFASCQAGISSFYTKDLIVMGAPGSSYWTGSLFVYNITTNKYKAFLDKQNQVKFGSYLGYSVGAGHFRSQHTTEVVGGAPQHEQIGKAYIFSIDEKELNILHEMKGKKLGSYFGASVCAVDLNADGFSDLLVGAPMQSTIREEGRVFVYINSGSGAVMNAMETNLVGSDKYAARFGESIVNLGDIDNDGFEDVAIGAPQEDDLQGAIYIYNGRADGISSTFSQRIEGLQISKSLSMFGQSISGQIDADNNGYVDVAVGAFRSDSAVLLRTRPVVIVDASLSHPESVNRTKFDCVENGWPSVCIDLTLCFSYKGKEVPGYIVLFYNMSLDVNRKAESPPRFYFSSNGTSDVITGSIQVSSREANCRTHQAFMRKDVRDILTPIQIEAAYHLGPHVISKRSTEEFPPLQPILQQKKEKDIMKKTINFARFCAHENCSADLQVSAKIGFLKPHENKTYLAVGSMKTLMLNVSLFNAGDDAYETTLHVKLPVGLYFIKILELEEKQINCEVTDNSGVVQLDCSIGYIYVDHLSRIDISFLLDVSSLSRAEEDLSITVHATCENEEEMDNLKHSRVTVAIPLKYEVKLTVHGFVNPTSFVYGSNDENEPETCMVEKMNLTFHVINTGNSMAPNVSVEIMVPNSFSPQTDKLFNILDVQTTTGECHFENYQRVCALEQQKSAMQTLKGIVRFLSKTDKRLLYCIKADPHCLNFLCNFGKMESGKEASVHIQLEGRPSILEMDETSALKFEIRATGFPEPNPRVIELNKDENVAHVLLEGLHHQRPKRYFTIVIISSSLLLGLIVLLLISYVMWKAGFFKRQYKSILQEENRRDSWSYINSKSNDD
The inhibition is the relative decrease from the control value, in per cent. With `COc1ccc(C(=O)N2CCC(C(=O)Nc3cccc(C)c3)CC2)cc1OC`, the inhibition is -6.72%. Consider `Cc1ccc(NC(=O)OCc2cncs2)cc1`, for which the inhibition was 11.7%.

In the case of `CC1(C)SC2C(NC(=O)COc3ccccc3)C(=O)N2C1C(=O)O` (stereo not given), the inhibition is 4.42%.

Turning to `COC(=O)[C@]1(Cc2ccccc2)N[C@H](CN(C)S(=O)(=O)c2ccc(OC(F)(F)F)cc2)[C@@H]2C(=O)N(Cc3ccccc3)C(=O)[C@@H]21`, the inhibition is -5.51%. On to `CSc1nc(-c2ccco2)nn1C(=O)CCc1ccccc1`, for which the inhibition is 9.03%. Take `Cc1cccc(NS(=O)(=O)c2ccc(C)c(C(N)=O)c2)c1`: the inhibition is 0.43%. The same measure for `CC1(C(=O)NCCc2c[nH]c3ccccc23)C=CC2(CCCCC2)N1C(=O)c1ccccc1` (stereo not given): 5.58%; for `CCCOc1ccc(N2C(=O)CC(N(CCc3ccc(S(N)(=O)=O)cc3)C(C)=O)C2=O)cc1` (stereo not given): -1.15%.

On to `CC(=O)NC12CC3CC(C1)CC(C(=O)N1CCN(S(=O)(=O)c4cccs4)CC1)(C3)C2`, for which the inhibition is -0.75%.

For `Cc1nn(CC(=O)Nc2ccc(C#N)cc2)c(C)c1[N+](=O)[O-]`, the inhibition is -11.4%.

Take `Nc1ccc(Cl)c(S(=O)(=O)Nc2ccccc2Cl)c1`: the inhibition was -5.79%. `O=C1Cc2cc(S(=O)(=O)Nc3cccc(F)c3)ccc2N1`: the inhibition is -8.24%. The same measure for `CC(OC(=O)c1c(F)cccc1F)C(=O)NCCC1=CCCCC1` (stereo not given): 1.98%; for `O=C(Nc1cccc(S(=O)(=O)Nc2ccc(Cl)cc2)c1)c1ccc2c(c1)OCCO2`: -8.53%; for `Cc1cc(C)n(CC(O)CN(c2ccccc2)S(=O)(=O)c2ccc3ccccc3c2)n1` (stereo not given): 11.9%. Then `CC/C(O)=C1\C(=O)CC(C)(C)CC1=NCCc1nc2ccccc2[nH]1`, with -5.52%; and `CC(=O)c1cccc(NC(=O)C2CCN(C(=O)c3ccccc3Cl)CC2)c1`, with 5.38%.

As to `COC(=O)c1c(NC(=O)c2c(Cl)cnn2C)sc(C)c1C`, the inhibition is -13.4%. Then `CCn1c(SCC(=O)Nc2nc(C)cs2)nnc1C(C)NC(=O)c1ccccc1` (stereo not given), with 0.62% and 0%; and `Cc1ccc(S(=O)(=O)N2[C@@H](c3ccc(Br)cc3)C(C(=O)O)=C[C@H]2CC2CCCC2)cc1`, with 4.02%; and `Cc1cc(C)cc(C(=O)NCC(=O)OCC(=O)N2CCCCC2)c1`, with 13.7%. The same measure for `Cc1ccnc(NC(=O)c2ccco2)n1`: -3.54%; for `S=C(Nc1cccnc1)Nc1ccccn1`: -4.45%. `COc1cccc(-c2cccc(NC(=O)C3CCN(C4CCC4)CC3)c2)c1`: the inhibition is 3.49%. On to `COc1cccc(N2CCN(C3CC(=O)N(c4ccc(Cl)cc4)C3=O)CC2)c1` (stereo not given), for which the inhibition is 3.08%.

With `CCOC(=O)N1CCN(S(=O)(=O)c2ccc3c(c2)C(C)C(=O)N3)CC1` (stereo not given), the inhibition is 0.62%. For the compound `CCOC(=O)C1CCCN(S(=O)(=O)c2ccc3c(c2)C(C)(C)C(=O)N3C)C1` (stereo not given), the inhibition was 0.62%. Then `CC(=O)c1ccc(N2CCN(S(=O)(=O)c3ccc4c(c3)CC(=O)N4C)CC2)cc1`, with -9.51%; and `O=C(CN1CCC(NC(=O)Nc2ccccc2)CC1)Nc1cccc([N+](=O)[O-])c1`, with 1.64%; and `Cc1cnc(NC(=O)C2CCCC2)s1`, with -4.15%.

As for `Cc1ccc(S(=O)(=O)N2[C@@H](c3cccc4ccccc34)C(C(=O)O)=C[C@H]2C(C)(C)C)cc1`, the inhibition is 1.98%.

With `CCCN(CC1COc2ccccc2O1)C(=S)Nc1ccc(C)cc1` (stereo not given), the inhibition is -14.3%. As to `COCCNC(=O)Cn1cc2c(n1)CCCCC2`, the inhibition is 3.34%. Consider `CC(C)(C)NC(=O)NC(=O)COC(=O)Cn1c(C(F)(F)F)nc2ccccc21`, for which the inhibition is -13.5%. On to `COc1ccccc1NC(=O)c1cc(Cl)nnc1Cl`, for which the inhibition is 0%. Then `COC(=O)N/N=C/c1c[n+]([O-])c2ccccc2[n+]1[O-]`, with 1.64%.

For `COc1cccc(-c2sc3ccc(OC)cc3c2-c2ccc(OCCN3CCCCC3)cc2)c1`, the inhibition is 3.49%. Then `CCc1ccc2c(c1)C1(NN=C(c3ccccc3)S1)C(=O)N2` (stereo not given), with 2.06%. The same measure for `Cc1cc(C(=O)OCC(=O)Nc2ccc(F)c(F)c2)c(C)o1`: 0%.

For the compound `CCNC(=S)NNC(=O)Cc1ccccc1`, the inhibition is -5.51%. Then `CCOC(=O)C1(S(=O)(=O)c2ccccc2)CCN(Cc2ccccc2)CC1`, with 1.76%.

Turning to `COCCOC(=O)C1=C(C)Nc2nc(C)nn2C1c1ccccc1` (stereo not given), the inhibition was 3.82%. The same measure for `CCCOc1ccccc1C1CC(=O)Nc2cc3c(cc21)OCO3` (stereo not given): 37.9%; for `Cc1cc(C(=O)OCC(=O)NCc2ccco2)c(C)n1-c1ccccc1`: 24.9%; for `CCc1nnc(NC(=O)[C@@H](NC(=O)c2cccc(C)c2)C(C)C)s1`: 3.73%. As for `O=C(Nn1c(-c2ccccc2)nc2ccccc2c1=O)c1ccc([N+](=O)[O-])cc1`, the inhibition is -13.4%. As to `CC(C)N(Cc1ccccc1)C(=S)Nc1ccc(OC(F)F)cc1`, the inhibition is -7.72%. `Cc1cnc(NC(=O)CSc2nnc(C)s2)s1`: the inhibition is -0.75%. Consider `CCOc1ccc(N(CC(=O)Nc2ccccc2F)S(=O)(=O)c2c(C)[nH]c(=O)[nH]c2=O)cc1`, for which the inhibition is 5.58%. With `COc1ccccc1C1CC(=O)n2c(nc(-c3ccccc3)c2-c2ccccc2)S1` (stereo not given), the inhibition was -0.36%. Then `COc1ccc(-c2sc3ccccc3c2-c2ccc(OCCN3CCOCC3)cc2)cc1`, with 7.43%; and `CCOC(=O)C1(S(=O)(=O)c2ccc(Cl)cc2)CCN(Cc2ccccc2)CC1`, with 5.07%. Then `CC(=O)c1ccc(NC(=O)Cn2c(=O)oc3ccccc32)cc1`, with 2.42%; and `CCOC(=O)c1ccc(N2C(=O)CC(N3CC(C)OC(C)C3)C2=O)cc1` (stereo not given), with 5.58% and 0%; and `Cc1cc(C)cc(OCC(=O)NCc2cc(C)nc3ccccc23)c1`, with -0.36%. Consider `NC(=O)Cn1c(=O)oc2ccccc21`, for which the inhibition is -9.51%.

Turning to `Cc1c(CN2CCC(CO)(CCOc3ccccc3)CC2)[nH]c2ccc(Cl)cc12`, the inhibition is 22.3%. For `CCC(C)(C)NC(=O)c1cc([N+](=O)[O-])ccc1N1CCCCC1`, the inhibition was -9.35%.

For `O=C(CN1CCN(c2ncccn2)CC1)Nc1ccccc1C(F)(F)F`, the inhibition was 4.55%. Regarding `Cc1ccccc1OCCC(=O)OCC(=O)NC(C)c1ccccc1` (stereo not given), the inhibition is 9.45%. Then `CC(=O)N1CCc2cc(S(=O)(=O)Nc3ccccc3N3CCN(C)CC3)ccc21`, with 1.98%; and `Cc1nn(Cc2ccc(Cl)c(Cl)c2)c(C)c1NC(=O)c1cc(C2CC2)on1`, with -4.2%. Then `COc1ccc2sc(-c3ccccc3OC)c(-c3ccc(OCCN4CCCC4)cc3)c2c1`, with -4.83%; and `O=C(Cn1c(NCCO)nc2ccccc21)c1ccc(Cl)cc1Cl`, with 8.37%.

Regarding `Cc1ccc(/C=C/C(=O)OCC(=O)NCc2ccc(Cl)cc2)o1`, the inhibition is -0.23%.
